According to the antibiotic and cytotoxicity screens of Wong et al. (2023):
Among all 39,000 compounds or so, about 3,300 (8.5%) were called active. The entries come from a sample that favours actives as a whole.

What follows are molecules tested on HepG2 (assay: cytotoxicity call (relative viability < 0.9)). Settings: 10 µM.
For `COc1ccc(S(=O)(=O)Nc2ccc3c(c2)C(=O)N([C@H](C)CO)C[C@@H](C)[C@@H](CN(C)Cc2ccc4c(c2)OCO4)OCCCC[C@@H](C)O3)cc1`, the cytotoxicity call was “inactive”. With `COc1cccc(S(=O)(=O)N[C@H]2CC[C@@H](CC(=O)NC3CCC3)O[C@H]2CO)c1` the cytotoxicity call was “inactive”. With `Cc1cccc(NC(=O)Nc2ccc3c(c2)C(=O)N(C)[C@@H]2CC[C@H](CC(=O)NCc4ccccc4Cl)O[C@H]2CO3)c1` the cytotoxicity call was “inactive”. With `Cc1ccc(S(=O)(=O)Nc2ccc3c(c2)C(=O)N([C@H](C)CO)C[C@H](C)[C@@H](CN(C)S(=O)(=O)c2ccc(Cl)cc2)OCCCC[C@@H](C)O3)cc1` the cytotoxicity call was “active”. In the case of `C[C@@H]1CN([C@@H](C)CO)C(=O)c2cccc(NC(=O)c3cnccn3)c2O[C@@H]1CN(C)Cc1ccncc1`, the cytotoxicity call is reported as “inactive”. For `C=CCSC1=N[C@@]2(COCc3ccc(OC)cc3)Oc3ccccc3[C@H]([C@H]2CO[Si](C)(C)C(C)(C)C)N1C(=O)c1ccccc1`, the cytotoxicity call was “inactive”. In the case of `CN(C)CCNC(=O)[C@H]1CN(Cc2cnn(C)c2)Cc2ccnn2C1`, the cytotoxicity call is reported as “inactive”. `Cc1noc(C)c1NC(=O)Nc1cccc2c1O[C@@H](CN(C)S(C)(=O)=O)[C@H](C)CN([C@H](C)CO)C2=O` was tested, and the cytotoxicity call was “inactive”. In the case of `COc1ccc(S(=O)(=O)Nc2ccc3c(c2)C(=O)N([C@H](C)CO)C[C@H](C)[C@@H](CN(C)S(=O)(=O)c2ccc(Cl)cc2)OCCCC[C@@H](C)O3)cc1`, the cytotoxicity call is reported as “active”. In the case of `C=CCOC(=O)[C@H]1[C@@H]2C(=O)O[C@@H](c3ccccc3)[C@@H](c3ccccc3)N2[C@@H](c2ccc(OCCOC(=O)[C@H]3C[C@H]4C(=O)N[C@@H](CC(C)C)C(=O)N4[C@H]3c3ccc(O)cc3)cc2)[C@]12C(=O)Nc1ccc(I)cc12`, the cytotoxicity call is reported as “inactive”. With `CC(C)NC(=O)Nc1ccc2c(c1)CC(=O)N([C@@H](C)CO)C[C@H](C)[C@@H](CN(C)Cc1ccc(-c3ccccc3)cc1)O2` the cytotoxicity call was “active”. `C[C@H]1CN([C@@H](C)CO)C(=O)c2cccc(NC(=O)c3nc4ccccc4s3)c2O[C@@H]1CN(C)C(=O)Nc1ccc(F)cc1` was tested, and the cytotoxicity call was “inactive”. `CO[C@@H](CN(C)C(=O)c1ccccc1F)[C@H](C)CN([C@@H](C)CO)S(=O)(=O)c1ccc(Cl)cc1` was tested, and the cytotoxicity call was “inactive”. With `C[C@@H]1CN([C@H](C)CO)C(=O)c2cc(NC(=O)Nc3ccccc3)ccc2O[C@@H](C)CCCCO[C@@H]1CN(C)Cc1ccc(C(F)(F)F)cc1` the cytotoxicity call was “active”. With `C[C@@H]1CN([C@H](C)CO)S(=O)(=O)c2ccc(Br)cc2O[C@@H]1CN(C)CC1CCOCC1` the cytotoxicity call was “inactive”. With `C[C@H]1CN([C@@H](C)CO)C(=O)c2cc(NC(=O)CCCN(C)C)ccc2O[C@@H]1CN(C)Cc1ccc2c(c1)OCO2` the cytotoxicity call was “inactive”. For `Cc1ccc(CSc2nnc(CCN)o2)cc1`, the cytotoxicity call was “active”. For `C[C@@H]1CN([C@@H](C)CO)C(=O)c2cc(NC(=O)Cc3cn(C)c4ccccc34)ccc2O[C@@H]1CN(C)C(=O)Nc1cccc2ccccc12`, the cytotoxicity call was “active”. In the case of `C[C@@H]1CN([C@@H](C)CO)C(=O)c2cc(NC(=O)Nc3ccccc3)ccc2O[C@@H](C)CCCCO[C@@H]1CN(C)Cc1ccccc1`, the cytotoxicity call is reported as “inactive”. With `C[C@H](NC(=O)C[C@H]1C[C@@H]2c3cc(NC(=O)Nc4ccc(C(F)(F)F)cc4)ccc3O[C@@H]2[C@H](CO)O1)c1ccccc1` the cytotoxicity call was “inactive”. In the case of `C[C@H]1CN([C@@H](C)CO)C(=O)c2cccc(NS(=O)(=O)c3ccc(F)cc3)c2O[C@@H]1CN(C)C(=O)Nc1ccc(C(F)(F)F)cc1`, the cytotoxicity call is reported as “inactive”. For `C[C@@H]1CN([C@H](C)CO)C(=O)Cc2cc(NC(=O)Nc3ccc4c(c3)OCO4)ccc2O[C@H]1CN(C)Cc1ccc(C(F)(F)F)cc1`, the cytotoxicity call was “active”. `C[C@H](CO)N1C[C@H](C)[C@H](CN(C)Cc2ccc3c(c2)OCO3)OCCCC[C@H](C)Oc2ccc(NC(=O)Nc3ccccc3)cc2C1=O` was tested, and the cytotoxicity call was “active”. For `C[C@@H]1CN([C@@H](C)CO)C(=O)c2cc(C#C[C@@H](C)O)cnc2O[C@H]1CN(C)C(=O)CN1CCOCC1`, the cytotoxicity call was “inactive”. For `COc1ccc(NC(=O)Nc2ccc3c(c2)CC(=O)N([C@H](C)CO)C[C@@H](C)[C@H](CN(C)Cc2ccc(Oc4ccccc4)cc2)O3)cc1`, the cytotoxicity call was “active”. For `O=S1(=O)CC=CC1`, the cytotoxicity call was “inactive”. For `COc1ccc(NC(=O)Nc2ccc3c(c2)CC(=O)N([C@H](C)CO)C[C@H](C)[C@@H](CN(C)Cc2ccc(Oc4ccccc4)cc2)O3)cc1`, the cytotoxicity call was “inactive”. For `C[C@@H]1CCCCO[C@H](CN(C)C(=O)Nc2ccc(C(F)(F)F)cc2)[C@H](C)CN([C@@H](C)CO)C(=O)c2cc(NC(=O)Nc3ccccc3)ccc2O1`, the cytotoxicity call was “inactive”. `C[C@@H]1CN([C@@H](C)CO)S(=O)(=O)c2ccc(C3=CCCC3)cc2O[C@H]1CN(C)S(=O)(=O)c1ccc(F)cc1` was tested, and the cytotoxicity call was “inactive”. For `Cc1noc(C)c1S(=O)(=O)N(C)C[C@@H]1Oc2ccc(NC(=O)Nc3ccccc3)cc2CC(=O)N([C@@H](C)CO)C[C@H]1C`, the cytotoxicity call was “inactive”. With `C[C@@H]1CN([C@H](C)CO)C(=O)c2cc(NC(=O)Nc3ccc(C(F)(F)F)cc3)ccc2O[C@@H](C)CCCCO[C@H]1CN(C)S(=O)(=O)c1ccc(Cl)cc1` the cytotoxicity call was “inactive”. For `C=C(C)[C@]1(O)OC(=O)C=C1OC`, the cytotoxicity call was “inactive”. In the case of `C[C@H](CO)N1C[C@H](C)[C@H](CN(C)C(=O)Nc2cccc3ccccc23)OCCCC[C@H](C)Oc2ccc(NS(=O)(=O)c3cccs3)cc2C1=O`, the cytotoxicity call is reported as “inactive”. In the case of `C[C@@H]1CCCCO[C@H](CN(C)C(=O)c2ccccc2)[C@H](C)CN([C@@H](C)CO)C(=O)c2cc(NS(=O)(=O)c3ccc(F)cc3)ccc2O1`, the cytotoxicity call is reported as “inactive”. `COc1ccc(S(=O)(=O)Nc2ccc3c(c2)CC(=O)N([C@@H](C)CO)C[C@@H](C)[C@H](CN(C)Cc2ccc(Oc4ccccc4)cc2)O3)cc1` was tested, and the cytotoxicity call was “inactive”. In the case of `CN1CCN(C(=O)C[C@H]2CC[C@@H]3[C@H](COC[C@@H](O)CN3Cc3ccc4c(c3)OCO4)O2)CC1`, the cytotoxicity call is reported as “inactive”. With `C=CCC[C@@H](Cc1ccc(F)cc1)C(=O)OC[C@H](Cc1c[nH]c2ccccc12)NC(=O)[C@H](CC=C)CC(=O)N(CCO)Cc1ccccc1` the cytotoxicity call was “inactive”. `COCCOC(=O)N1C(=O)[C@@]2(c3cc(C#CC4(O)CCCCCC4)ccc31)[C@H](C(=O)NC[C@H](O)c1ccccc1)[C@H]1C(=O)O[C@H](c3ccccc3)[C@H](c3ccccc3)N1[C@@H]2c1ccc(OCCO)cc1` was tested, and the cytotoxicity call was “inactive”. For `C[C@H]1CN([C@@H](C)CO)C(=O)Cc2cc(NS(C)(=O)=O)ccc2O[C@H]1CN(C)C(=O)Nc1ccc(F)cc1`, the cytotoxicity call was “inactive”.
